Test results from the supplement of paper PMC11732987, “Enantioselective OTUD7B fragment discovery through chemoproteomics screening and high-throughput optimisation” (Communications Chemistry, 2025).

Legend:
Assay in all cases: log2 ratio of Biotin-Ahx-Ub-VS probe labelling (fragment/DMSO); higher = less target engagement (more negative = stronger competition), active = hit call of the paper (q ≤ 0.05, log2 ratio ≤ -1)
Conditions in all cases: compound concentration: 200 uM; treatment time: 3 h
[1] = biological target: T1, USP19 (UniProt O94966)
T1 sequence (whole entry): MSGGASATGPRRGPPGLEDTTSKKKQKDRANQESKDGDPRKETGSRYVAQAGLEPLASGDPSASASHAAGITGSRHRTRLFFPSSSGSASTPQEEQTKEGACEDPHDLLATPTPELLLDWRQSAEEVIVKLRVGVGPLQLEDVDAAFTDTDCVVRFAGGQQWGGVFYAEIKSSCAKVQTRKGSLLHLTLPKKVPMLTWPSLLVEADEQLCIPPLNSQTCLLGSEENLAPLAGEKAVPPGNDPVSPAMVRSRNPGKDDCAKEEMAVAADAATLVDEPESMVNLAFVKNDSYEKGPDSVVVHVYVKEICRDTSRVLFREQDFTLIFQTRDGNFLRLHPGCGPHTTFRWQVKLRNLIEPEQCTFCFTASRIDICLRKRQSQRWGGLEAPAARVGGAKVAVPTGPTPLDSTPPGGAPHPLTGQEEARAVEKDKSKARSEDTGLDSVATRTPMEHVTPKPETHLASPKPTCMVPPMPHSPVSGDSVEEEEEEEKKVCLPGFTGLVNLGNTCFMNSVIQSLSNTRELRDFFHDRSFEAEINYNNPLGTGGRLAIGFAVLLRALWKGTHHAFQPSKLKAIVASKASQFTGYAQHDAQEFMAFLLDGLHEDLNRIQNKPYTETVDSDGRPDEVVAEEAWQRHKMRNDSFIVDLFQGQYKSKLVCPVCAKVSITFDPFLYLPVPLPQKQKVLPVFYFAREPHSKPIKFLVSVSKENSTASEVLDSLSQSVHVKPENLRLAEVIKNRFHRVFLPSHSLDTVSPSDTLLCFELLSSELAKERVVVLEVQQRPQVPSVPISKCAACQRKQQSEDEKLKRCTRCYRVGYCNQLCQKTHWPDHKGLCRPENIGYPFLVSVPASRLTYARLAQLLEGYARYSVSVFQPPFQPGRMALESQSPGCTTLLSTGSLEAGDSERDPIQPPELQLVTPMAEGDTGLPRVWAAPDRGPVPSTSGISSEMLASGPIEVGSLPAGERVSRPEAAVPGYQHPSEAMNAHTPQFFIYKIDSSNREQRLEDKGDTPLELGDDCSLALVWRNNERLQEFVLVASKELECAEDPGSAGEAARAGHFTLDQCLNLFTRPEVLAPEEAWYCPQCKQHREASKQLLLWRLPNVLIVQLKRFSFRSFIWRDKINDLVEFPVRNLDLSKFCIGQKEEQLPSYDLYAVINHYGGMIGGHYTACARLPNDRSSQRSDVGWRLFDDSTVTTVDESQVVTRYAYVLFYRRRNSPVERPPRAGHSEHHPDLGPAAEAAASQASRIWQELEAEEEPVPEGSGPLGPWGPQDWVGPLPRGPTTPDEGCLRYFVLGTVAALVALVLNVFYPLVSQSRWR
Outline: (§1)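 Fragment (200 µM) or vehicle was incubated for 3 h with triplicate HEK293T lysate samples of 495 µg, which were then treated with Biotin-Ahx-Ub-VS at 0.5 µM final for 1 h. Labelled DUBs were enriched on NeutrAvidin, digested with LysC and trypsin, and analysed by diaPASEF LC-MS/MS. Values are average log2 fragment/vehicle ratios from an unpaired t-test on global-median-normalised Spectronaut label-free quantities, using proteins with ≥2 unique peptides.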

[2] = biological target: T2, USP22 (UniProt Q9UPT9)
T2 sequence (whole entry): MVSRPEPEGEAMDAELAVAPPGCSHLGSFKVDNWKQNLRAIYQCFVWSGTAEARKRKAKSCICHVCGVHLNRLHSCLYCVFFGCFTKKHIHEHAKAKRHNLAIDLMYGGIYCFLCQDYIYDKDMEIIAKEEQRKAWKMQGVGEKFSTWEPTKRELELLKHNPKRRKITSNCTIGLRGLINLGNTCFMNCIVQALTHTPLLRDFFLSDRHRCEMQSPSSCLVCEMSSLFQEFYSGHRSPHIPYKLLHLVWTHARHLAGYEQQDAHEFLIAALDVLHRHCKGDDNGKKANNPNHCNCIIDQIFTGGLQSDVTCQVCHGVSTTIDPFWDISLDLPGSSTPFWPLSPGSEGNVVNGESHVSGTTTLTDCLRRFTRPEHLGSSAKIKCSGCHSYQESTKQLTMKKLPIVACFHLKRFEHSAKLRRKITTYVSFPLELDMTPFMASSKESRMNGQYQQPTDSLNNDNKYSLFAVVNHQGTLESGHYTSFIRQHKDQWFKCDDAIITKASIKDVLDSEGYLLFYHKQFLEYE
Outline: as §1

[3] = biological target: USP24 (UniProt Q9UPU5)
USP24, sequence (Q9UPU5 whole entry): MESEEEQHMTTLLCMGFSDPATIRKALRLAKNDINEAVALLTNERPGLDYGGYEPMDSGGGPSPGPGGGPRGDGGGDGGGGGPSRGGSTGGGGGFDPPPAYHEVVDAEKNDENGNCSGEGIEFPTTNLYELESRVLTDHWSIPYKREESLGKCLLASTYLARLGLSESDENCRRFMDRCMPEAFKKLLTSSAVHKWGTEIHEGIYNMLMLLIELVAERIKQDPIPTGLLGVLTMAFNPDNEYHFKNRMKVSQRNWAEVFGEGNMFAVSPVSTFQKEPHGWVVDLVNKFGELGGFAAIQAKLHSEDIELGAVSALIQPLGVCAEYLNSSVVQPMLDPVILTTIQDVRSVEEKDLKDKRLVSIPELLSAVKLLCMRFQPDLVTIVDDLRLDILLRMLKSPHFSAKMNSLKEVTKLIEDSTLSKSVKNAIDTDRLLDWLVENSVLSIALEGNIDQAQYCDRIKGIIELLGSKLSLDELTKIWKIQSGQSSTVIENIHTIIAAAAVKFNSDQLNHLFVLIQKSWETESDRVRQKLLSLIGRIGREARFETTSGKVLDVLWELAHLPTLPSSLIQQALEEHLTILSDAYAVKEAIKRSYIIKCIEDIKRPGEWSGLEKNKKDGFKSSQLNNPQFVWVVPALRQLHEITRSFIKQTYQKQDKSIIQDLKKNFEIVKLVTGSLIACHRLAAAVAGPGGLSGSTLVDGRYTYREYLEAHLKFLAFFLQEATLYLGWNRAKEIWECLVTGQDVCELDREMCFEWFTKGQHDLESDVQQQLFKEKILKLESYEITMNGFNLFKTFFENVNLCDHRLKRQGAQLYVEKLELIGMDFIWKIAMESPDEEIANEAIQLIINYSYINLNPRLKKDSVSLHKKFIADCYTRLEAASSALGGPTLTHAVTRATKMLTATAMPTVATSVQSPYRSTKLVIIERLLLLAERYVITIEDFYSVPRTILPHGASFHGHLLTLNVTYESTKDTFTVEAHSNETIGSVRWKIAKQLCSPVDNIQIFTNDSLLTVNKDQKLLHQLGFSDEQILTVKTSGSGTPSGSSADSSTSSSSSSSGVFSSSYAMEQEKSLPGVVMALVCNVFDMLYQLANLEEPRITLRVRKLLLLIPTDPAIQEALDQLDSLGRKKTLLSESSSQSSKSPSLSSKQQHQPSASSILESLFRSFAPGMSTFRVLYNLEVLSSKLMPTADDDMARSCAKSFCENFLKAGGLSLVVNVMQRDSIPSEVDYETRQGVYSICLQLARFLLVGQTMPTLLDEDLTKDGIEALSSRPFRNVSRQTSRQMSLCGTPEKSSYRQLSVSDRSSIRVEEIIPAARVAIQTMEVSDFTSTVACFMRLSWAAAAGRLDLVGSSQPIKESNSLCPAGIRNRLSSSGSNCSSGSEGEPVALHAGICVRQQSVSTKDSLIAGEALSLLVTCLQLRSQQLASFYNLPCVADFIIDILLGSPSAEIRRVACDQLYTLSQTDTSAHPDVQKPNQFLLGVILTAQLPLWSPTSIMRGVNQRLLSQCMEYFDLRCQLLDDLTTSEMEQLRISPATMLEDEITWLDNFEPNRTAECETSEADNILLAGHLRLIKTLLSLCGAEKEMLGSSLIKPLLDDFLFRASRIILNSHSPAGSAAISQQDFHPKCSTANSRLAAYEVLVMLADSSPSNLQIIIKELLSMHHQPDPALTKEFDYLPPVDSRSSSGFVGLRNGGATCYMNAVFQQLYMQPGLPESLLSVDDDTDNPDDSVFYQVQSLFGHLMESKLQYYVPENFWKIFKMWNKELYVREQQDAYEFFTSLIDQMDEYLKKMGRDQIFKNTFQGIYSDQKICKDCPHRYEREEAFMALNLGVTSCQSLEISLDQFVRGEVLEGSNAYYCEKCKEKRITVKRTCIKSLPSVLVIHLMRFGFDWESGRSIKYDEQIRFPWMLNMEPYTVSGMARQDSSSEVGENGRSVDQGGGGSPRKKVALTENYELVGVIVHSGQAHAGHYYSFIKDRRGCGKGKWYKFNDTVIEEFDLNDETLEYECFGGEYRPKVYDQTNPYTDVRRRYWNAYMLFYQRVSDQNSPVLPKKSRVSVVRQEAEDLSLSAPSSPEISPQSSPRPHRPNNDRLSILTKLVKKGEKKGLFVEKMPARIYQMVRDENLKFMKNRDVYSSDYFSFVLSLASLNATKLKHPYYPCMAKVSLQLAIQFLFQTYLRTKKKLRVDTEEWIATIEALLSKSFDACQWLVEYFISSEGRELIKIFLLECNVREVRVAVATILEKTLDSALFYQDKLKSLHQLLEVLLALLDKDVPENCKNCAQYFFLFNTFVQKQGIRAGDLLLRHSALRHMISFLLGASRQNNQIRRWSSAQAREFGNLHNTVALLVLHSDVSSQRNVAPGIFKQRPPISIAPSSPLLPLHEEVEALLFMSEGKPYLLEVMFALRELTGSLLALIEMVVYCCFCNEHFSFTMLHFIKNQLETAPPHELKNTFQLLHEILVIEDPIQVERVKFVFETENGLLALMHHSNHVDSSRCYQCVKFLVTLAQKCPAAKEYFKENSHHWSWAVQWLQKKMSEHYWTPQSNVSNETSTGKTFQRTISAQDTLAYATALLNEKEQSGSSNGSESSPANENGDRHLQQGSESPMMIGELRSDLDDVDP
Outline: as §1

[4] = biological target: T3, USP25 (UniProt Q9UHP3)
T3 sequence (whole entry): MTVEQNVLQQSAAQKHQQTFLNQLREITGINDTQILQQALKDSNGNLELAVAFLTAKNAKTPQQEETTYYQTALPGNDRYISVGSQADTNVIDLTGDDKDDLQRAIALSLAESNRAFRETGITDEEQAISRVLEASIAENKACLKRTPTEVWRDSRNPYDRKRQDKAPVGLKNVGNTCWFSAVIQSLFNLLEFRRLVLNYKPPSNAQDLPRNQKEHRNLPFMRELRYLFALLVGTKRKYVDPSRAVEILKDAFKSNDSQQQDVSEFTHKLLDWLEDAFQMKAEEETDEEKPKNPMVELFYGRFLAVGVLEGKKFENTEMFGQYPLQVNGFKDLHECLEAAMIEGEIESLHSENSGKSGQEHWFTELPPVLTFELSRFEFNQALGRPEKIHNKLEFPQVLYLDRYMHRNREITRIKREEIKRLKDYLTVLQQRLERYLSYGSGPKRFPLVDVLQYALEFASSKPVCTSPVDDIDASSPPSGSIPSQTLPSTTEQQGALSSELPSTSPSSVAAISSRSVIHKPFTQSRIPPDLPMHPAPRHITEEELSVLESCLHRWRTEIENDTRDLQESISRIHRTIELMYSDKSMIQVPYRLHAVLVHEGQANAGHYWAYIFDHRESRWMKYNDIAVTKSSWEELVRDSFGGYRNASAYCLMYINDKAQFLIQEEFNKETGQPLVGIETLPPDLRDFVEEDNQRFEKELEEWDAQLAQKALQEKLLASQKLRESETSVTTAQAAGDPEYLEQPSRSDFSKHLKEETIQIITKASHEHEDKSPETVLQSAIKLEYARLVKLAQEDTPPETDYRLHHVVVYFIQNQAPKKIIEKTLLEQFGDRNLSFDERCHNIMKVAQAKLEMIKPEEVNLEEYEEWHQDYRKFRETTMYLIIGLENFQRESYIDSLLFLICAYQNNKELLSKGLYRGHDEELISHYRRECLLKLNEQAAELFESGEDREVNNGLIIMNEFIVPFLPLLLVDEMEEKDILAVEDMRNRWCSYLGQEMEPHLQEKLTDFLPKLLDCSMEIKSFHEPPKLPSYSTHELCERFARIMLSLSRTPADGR
Outline: as §1

[5] = biological target: T4, USP28 (UniProt Q96RU2)
T4 sequence (whole entry): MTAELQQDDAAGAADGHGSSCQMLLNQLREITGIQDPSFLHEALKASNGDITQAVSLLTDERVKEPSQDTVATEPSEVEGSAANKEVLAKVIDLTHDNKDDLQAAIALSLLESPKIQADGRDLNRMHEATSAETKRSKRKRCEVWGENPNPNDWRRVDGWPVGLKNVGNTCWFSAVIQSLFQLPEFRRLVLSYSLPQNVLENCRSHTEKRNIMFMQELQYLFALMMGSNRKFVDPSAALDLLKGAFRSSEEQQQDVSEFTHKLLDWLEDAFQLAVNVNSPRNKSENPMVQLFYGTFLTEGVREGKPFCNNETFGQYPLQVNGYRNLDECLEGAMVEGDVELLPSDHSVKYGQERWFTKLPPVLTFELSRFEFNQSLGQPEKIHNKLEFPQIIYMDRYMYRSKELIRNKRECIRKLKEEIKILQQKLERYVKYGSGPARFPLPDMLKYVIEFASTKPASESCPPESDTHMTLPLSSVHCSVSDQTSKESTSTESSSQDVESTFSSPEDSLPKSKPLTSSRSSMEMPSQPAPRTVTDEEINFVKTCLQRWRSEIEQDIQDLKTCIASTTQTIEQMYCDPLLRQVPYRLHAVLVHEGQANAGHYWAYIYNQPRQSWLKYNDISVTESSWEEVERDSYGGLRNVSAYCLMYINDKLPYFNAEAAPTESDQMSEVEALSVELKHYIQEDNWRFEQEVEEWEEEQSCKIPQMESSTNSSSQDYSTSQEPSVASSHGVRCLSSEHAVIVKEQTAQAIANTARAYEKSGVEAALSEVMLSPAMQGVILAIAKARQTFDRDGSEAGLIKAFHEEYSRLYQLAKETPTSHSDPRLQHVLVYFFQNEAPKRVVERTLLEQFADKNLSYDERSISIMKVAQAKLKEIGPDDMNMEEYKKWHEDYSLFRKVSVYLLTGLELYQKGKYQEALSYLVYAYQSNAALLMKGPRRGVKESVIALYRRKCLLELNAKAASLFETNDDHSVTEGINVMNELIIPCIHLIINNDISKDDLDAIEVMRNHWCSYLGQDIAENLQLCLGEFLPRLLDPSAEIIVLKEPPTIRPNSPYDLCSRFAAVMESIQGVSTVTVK
Outline: as §1

Measured: log2 ratio of Biotin-Ahx-Ub-VS probe labelling

Cl.O=C(CCl)N1CCc2ncncc2C1
inactive: [1] -0.554 | [2] -0.0201 | [3] -0.491 | [4] -0.276 | [5] -0.582
